Laboratory results reported in PubChem BioAssay (NCATS).
Inconclusive results are not listed. Activity calls are given as the source filed them. Calls come from the whole dose curve; as a rule, active = well fitted inhibition curve with a large enough effect; inconclusive = small, poorly fitted or top-dose-only effect; inactive = flat fitted curve, though single readings scatter.

system: DFO2036; assay: qHTS profiling for inhibitors of Plasmodium falciparum proliferation (AID 504749); note: nearly all actives have a fitted effect of over 60% in size;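 for activity, negative = inhibition: 0% = DMSO vehicle and full inhibition = artemisinin control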; conditions: P. falciparum in erythrocytes, SYBR Green DNA, 72 h; series mostly up to 28.7 µM; activity, negative = inhibition: at the top concentration
Procedure, shortened: (§1)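 Three-day growth assay of blood-stage parasites in erythrocytes (0.3% parasitemia, 2.5% hematocrit) at 37 C, 5% CO2, quantified by SYBR Green DNA staining after overnight detergent lysis.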
Potency is the fitted concentration of half-maximal effect.

Row | SMILES | activity, negative = inhibition | Potency
1 | Cc1ncsc1CCCl | 12.5% (inactive) | 
2 | c1ccc2c(c1)sc1ccccc12 | -9.36% (inactive) | 
3 | CCOC(=O)CC(SP(=S)(OC)OC)C(=O)OCC (stereo not given) | 2% (inactive) | 
4 | CCCC(C)(COC(N)=O)COC(N)=O | 6.55% (inactive) | 
5 | O=C1Nc2ccc(Cl)cc2C(c2ccccc2)=NC1O (stereo not given) | 0.912% (inactive) | 
6 | CCCCC/C=C\C/C=C\C/C=C\C/C=C\CCCC(=O)NCC(=O)O | 8.68% [at 2.67 µM] (inactive) | 
7 | CNC(C)(C)Cc1ccccc1 | -3.98% [at 12.8 µM] (inactive) | 
8 | CCCCCCC(=O)CCCCCC/C=C/C[C@@H](O)[C@H](O)[C@@](N)(CO)C(=O)O | 5.84% (inactive) | 
9 | CN1C[C@H](C(=O)N[C@]2(C)O[C@@]3(O)[C@@H]4CCCN4C(=O)[C@H](Cc4ccccc4)N3C2=O)C=C2c3cccc4[nH]cc(c34)C[C@H]21 |  | 1.26 µM (active)
10 | CCC1(c2ccccc2)C(=O)N(COC)C(=O)N(COC)C1=O | -0.528% (inactive) | 
11 | NC(=O)CS(=O)C(c1ccccc1)c1ccccc1 (stereo not given) | 9.4% (inactive) | 
12 | O=c1[nH]oc2c1CCNC2 | 1.23% (inactive) | 
13 | COc1c2c(cc3c1OCO3)CCN(C)C2 | -6.47% [at 12.8 µM] (inactive) | 
14 | CCCCCCCCCC(=O)O[C@H]1CC[C@H]2[C@@H]3CCC4=CC(=O)CC[C@@H]4[C@H]3CC[C@]12C | 8.02% (inactive) | 
15 | COP(=S)(OC)Oc1ccc(SC)c(C)c1 | 8.08% (inactive) | 
16 | CCC(C)(C)c1ccc(O)cc1 | 11.5% (inactive) | 
17 | O=C(Nc1ccc(Br)cc1)c1cc(Br)cc(Br)c1O | 8.99% (inactive) | 
18 | Clc1ccc2c(c1)C(c1ccccc1)=NCc1nncn1-2 | 14.2% (inactive) | 
19 | C[C@]12CC[C@@H]3c4ccc(OC(=O)N(CCCl)CCCl)cc4CC[C@H]3[C@@H]1CC[C@@H]2O | 13.1% (inactive) | 
20 | CN1C(=O)CCS(=O)(=O)C1c1ccc(Cl)cc1 (stereo not given) | 4.51% (inactive) | 
21 | Nc1ccccc1C(=O)O | 11.1% (inactive) | 
22 | O=C(O)CCCc1ccc(N(CCCl)CCCl)cc1 | 0.823% (inactive) | 
23 | Nc1nc(N)nc(NC2CC2)n1 | 0.33% (inactive) | 
24 | O=c1oc2ccccc2c(O)c1Cc1c(O)c2ccccc2oc1=O | 3.95% [at 12.8 µM] (inactive) | 
25 | O=C1Nc2ccc(Cl)cc2C(c2ccccc2Cl)=NC1O (stereo not given) | 7.53% (inactive) | 
26 | O=C1c2ccccc2C(=O)C1C(=O)C(c1ccccc1)c1ccccc1 | 16.6% (inactive) | 
27 | CC(C)=CC1C(C(=O)OCN2C(=O)C3=C(CCCC3)C2=O)C1(C)C (stereo not given) | 5.2% (inactive) | 
28 | CN1C(=O)COc2c(C(=O)NC3CN4CCC3CC4)cc(Cl)cc21 (stereo not given) | 10.6% (inactive) | 
29 | CCC1(CC)C(=O)C=CNC1=O | -0.495% (inactive) | 
30 | NCCc1ccc(O)cc1 | -1.16% (inactive) | 

system: DIV14; assay: as above; conditions: P. falciparum in erythrocytes, SYBR Green DNA, 72 h; series mostly up to 28.7 µM; activity, negative = inhibition: at the top concentration
Procedure, shortened: as §1

Row | SMILES | activity, negative = inhibition | Potency
31 | Cc1ncsc1CCCl | 3.75% (inactive) | 
32 | c1ccc2c(c1)sc1ccccc12 | -6.4% (inactive) | 
33 | CCOC(=O)CC(SP(=S)(OC)OC)C(=O)OCC (stereo not given) | 7.55% (inactive) | 
34 | CCCC(C)(COC(N)=O)COC(N)=O | -0.38% (inactive) | 
35 | O=C1Nc2ccc(Cl)cc2C(c2ccccc2)=NC1O (stereo not given) | 0.0629% (inactive) | 
36 | CCCCC/C=C\C/C=C\C/C=C\C/C=C\CCCC(=O)NCC(=O)O | 7.6% [at 2.67 µM] (inactive) | 
37 | CNC(C)(C)Cc1ccccc1 | 1.56% [at 12.8 µM] (inactive) | 
38 | CCCCCCC(=O)CCCCCC/C=C/C[C@@H](O)[C@H](O)[C@@](N)(CO)C(=O)O | -0.543% (inactive) | 
39 | CN1C[C@H](C(=O)N[C@]2(C)O[C@@]3(O)[C@@H]4CCCN4C(=O)[C@H](Cc4ccccc4)N3C2=O)C=C2c3cccc4[nH]cc(c34)C[C@H]21 |  | 536 nM (active)
40 | CCC1(c2ccccc2)C(=O)N(COC)C(=O)N(COC)C1=O | 1.68% (inactive) | 
41 | NC(=O)CS(=O)C(c1ccccc1)c1ccccc1 (stereo not given) | 6.92% (inactive) | 
42 | O=c1[nH]oc2c1CCNC2 | -8.62% (inactive) | 
43 | COc1c2c(cc3c1OCO3)CCN(C)C2 | 0.719% [at 12.8 µM] (inactive) | 
44 | CCCCCCCCCC(=O)O[C@H]1CC[C@H]2[C@@H]3CCC4=CC(=O)CC[C@@H]4[C@H]3CC[C@]12C | -1.62% (inactive) | 
45 | COP(=S)(OC)Oc1ccc(SC)c(C)c1 | -7.95% (inactive) | 
46 | CCC(C)(C)c1ccc(O)cc1 | 0.199% (inactive) | 
47 | O=C(Nc1ccc(Br)cc1)c1cc(Br)cc(Br)c1O | -9.42% (inactive) | 
48 | Clc1ccc2c(c1)C(c1ccccc1)=NCc1nncn1-2 | -14.3% (inactive) | 
49 | C[C@]12CC[C@@H]3c4ccc(OC(=O)N(CCCl)CCCl)cc4CC[C@H]3[C@@H]1CC[C@@H]2O | -3.58% (inactive) | 
50 | CN1C(=O)CCS(=O)(=O)C1c1ccc(Cl)cc1 (stereo not given) | -3.61% (inactive) | 
51 | Nc1ccccc1C(=O)O | 0.292% (inactive) | 
52 | O=C(O)CCCc1ccc(N(CCCl)CCCl)cc1 | 1.6% (inactive) | 
53 | Nc1nc(N)nc(NC2CC2)n1 | -5.14% (inactive) | 
54 | O=c1oc2ccccc2c(O)c1Cc1c(O)c2ccccc2oc1=O | 1.65% [at 12.8 µM] (inactive) | 
55 | O=C1Nc2ccc(Cl)cc2C(c2ccccc2Cl)=NC1O (stereo not given) | -0.2% (inactive) | 
56 | O=C1c2ccccc2C(=O)C1C(=O)C(c1ccccc1)c1ccccc1 | -4.53% (inactive) | 
57 | CC(C)=CC1C(C(=O)OCN2C(=O)C3=C(CCCC3)C2=O)C1(C)C (stereo not given) | -7.02% (inactive) | 
58 | CN1C(=O)COc2c(C(=O)NC3CN4CCC3CC4)cc(Cl)cc21 (stereo not given) | 3.45% (inactive) | 
59 | CCC1(CC)C(=O)C=CNC1=O | 9% (inactive) | 
60 | NCCc1ccc(O)cc1 | -4.1% (inactive) | 

system: DIV17; assay: as above; conditions: P. falciparum in erythrocytes, SYBR Green DNA, 72 h; series mostly up to 28.7 µM; activity, negative = inhibition: at the top concentration
Procedure, shortened: as §1

Row | SMILES | activity, negative = inhibition | Potency
61 | Cc1ncsc1CCCl | 8.01% (inactive) | 
62 | c1ccc2c(c1)sc1ccccc12 | -0.418% (inactive) | 
63 | CCOC(=O)CC(SP(=S)(OC)OC)C(=O)OCC (stereo not given) | -14.3% (inactive) | 
64 | CCCC(C)(COC(N)=O)COC(N)=O | -3.89% (inactive) | 
65 | O=C1Nc2ccc(Cl)cc2C(c2ccccc2)=NC1O (stereo not given) | 1.62% (inactive) | 
66 | CCCCC/C=C\C/C=C\C/C=C\C/C=C\CCCC(=O)NCC(=O)O | 1.26% [at 2.67 µM] (inactive) | 
67 | CNC(C)(C)Cc1ccccc1 | 2.52% [at 12.8 µM] (inactive) | 
68 | CCCCCCC(=O)CCCCCC/C=C/C[C@@H](O)[C@H](O)[C@@](N)(CO)C(=O)O | -9.26% (inactive) | 
69 | CN1C[C@H](C(=O)N[C@]2(C)O[C@@]3(O)[C@@H]4CCCN4C(=O)[C@H](Cc4ccccc4)N3C2=O)C=C2c3cccc4[nH]cc(c34)C[C@H]21 |  | 338 nM (active)
70 | CCC1(c2ccccc2)C(=O)N(COC)C(=O)N(COC)C1=O | -7.33% (inactive) | 
71 | NC(=O)CS(=O)C(c1ccccc1)c1ccccc1 (stereo not given) | 6.06% (inactive) | 
72 | O=c1[nH]oc2c1CCNC2 | -10.8% (inactive) | 
73 | COc1c2c(cc3c1OCO3)CCN(C)C2 | -0.593% [at 12.8 µM] (inactive) | 
74 | CCCCCCCCCC(=O)O[C@H]1CC[C@H]2[C@@H]3CCC4=CC(=O)CC[C@@H]4[C@H]3CC[C@]12C | 0.642% (inactive) | 
75 | COP(=S)(OC)Oc1ccc(SC)c(C)c1 | 3.57% (inactive) | 
76 | CCC(C)(C)c1ccc(O)cc1 | 2.16% (inactive) | 
77 | O=C(Nc1ccc(Br)cc1)c1cc(Br)cc(Br)c1O | -2.01% (inactive) | 
78 | Clc1ccc2c(c1)C(c1ccccc1)=NCc1nncn1-2 | -16.9% (inactive) | 
79 | C[C@]12CC[C@@H]3c4ccc(OC(=O)N(CCCl)CCCl)cc4CC[C@H]3[C@@H]1CC[C@@H]2O | -9.48% (inactive) | 
80 | CN1C(=O)CCS(=O)(=O)C1c1ccc(Cl)cc1 (stereo not given) | 4.42% (inactive) | 
81 | Nc1ccccc1C(=O)O | 2.35% (inactive) | 
82 | O=C(O)CCCc1ccc(N(CCCl)CCCl)cc1 | -6.95% (inactive) | 
83 | Nc1nc(N)nc(NC2CC2)n1 | -10.6% (inactive) | 
84 | O=c1oc2ccccc2c(O)c1Cc1c(O)c2ccccc2oc1=O | 4.89% [at 12.8 µM] (inactive) | 
85 | O=C1Nc2ccc(Cl)cc2C(c2ccccc2Cl)=NC1O (stereo not given) | -5.36% (inactive) | 
86 | O=C1c2ccccc2C(=O)C1C(=O)C(c1ccccc1)c1ccccc1 | -10.9% (inactive) | 
87 | CC(C)=CC1C(C(=O)OCN2C(=O)C3=C(CCCC3)C2=O)C1(C)C (stereo not given) | -7.14% (inactive) | 
88 | CN1C(=O)COc2c(C(=O)NC3CN4CCC3CC4)cc(Cl)cc21 (stereo not given) | 3.7% (inactive) | 
89 | CCC1(CC)C(=O)C=CNC1=O | -2.27% (inactive) | 
90 | NCCc1ccc(O)cc1 | 2.6% (inactive) | 
